Assays:
Experiment in all cases: log2 ratio of Biotin-Ahx-Ub-VS probe labelling (fragment/DMSO); higher = less target engagement (more negative = stronger competition), active = hit call of the paper (q ≤ 0.05, log2 ratio ≤ -1)
Conditions in all cases: compound concentration: 200 uM; treatment time: 3 h
USP42 = target: T1, USP42 (UniProt Q9H9J4)
T1 sequence (whole entry): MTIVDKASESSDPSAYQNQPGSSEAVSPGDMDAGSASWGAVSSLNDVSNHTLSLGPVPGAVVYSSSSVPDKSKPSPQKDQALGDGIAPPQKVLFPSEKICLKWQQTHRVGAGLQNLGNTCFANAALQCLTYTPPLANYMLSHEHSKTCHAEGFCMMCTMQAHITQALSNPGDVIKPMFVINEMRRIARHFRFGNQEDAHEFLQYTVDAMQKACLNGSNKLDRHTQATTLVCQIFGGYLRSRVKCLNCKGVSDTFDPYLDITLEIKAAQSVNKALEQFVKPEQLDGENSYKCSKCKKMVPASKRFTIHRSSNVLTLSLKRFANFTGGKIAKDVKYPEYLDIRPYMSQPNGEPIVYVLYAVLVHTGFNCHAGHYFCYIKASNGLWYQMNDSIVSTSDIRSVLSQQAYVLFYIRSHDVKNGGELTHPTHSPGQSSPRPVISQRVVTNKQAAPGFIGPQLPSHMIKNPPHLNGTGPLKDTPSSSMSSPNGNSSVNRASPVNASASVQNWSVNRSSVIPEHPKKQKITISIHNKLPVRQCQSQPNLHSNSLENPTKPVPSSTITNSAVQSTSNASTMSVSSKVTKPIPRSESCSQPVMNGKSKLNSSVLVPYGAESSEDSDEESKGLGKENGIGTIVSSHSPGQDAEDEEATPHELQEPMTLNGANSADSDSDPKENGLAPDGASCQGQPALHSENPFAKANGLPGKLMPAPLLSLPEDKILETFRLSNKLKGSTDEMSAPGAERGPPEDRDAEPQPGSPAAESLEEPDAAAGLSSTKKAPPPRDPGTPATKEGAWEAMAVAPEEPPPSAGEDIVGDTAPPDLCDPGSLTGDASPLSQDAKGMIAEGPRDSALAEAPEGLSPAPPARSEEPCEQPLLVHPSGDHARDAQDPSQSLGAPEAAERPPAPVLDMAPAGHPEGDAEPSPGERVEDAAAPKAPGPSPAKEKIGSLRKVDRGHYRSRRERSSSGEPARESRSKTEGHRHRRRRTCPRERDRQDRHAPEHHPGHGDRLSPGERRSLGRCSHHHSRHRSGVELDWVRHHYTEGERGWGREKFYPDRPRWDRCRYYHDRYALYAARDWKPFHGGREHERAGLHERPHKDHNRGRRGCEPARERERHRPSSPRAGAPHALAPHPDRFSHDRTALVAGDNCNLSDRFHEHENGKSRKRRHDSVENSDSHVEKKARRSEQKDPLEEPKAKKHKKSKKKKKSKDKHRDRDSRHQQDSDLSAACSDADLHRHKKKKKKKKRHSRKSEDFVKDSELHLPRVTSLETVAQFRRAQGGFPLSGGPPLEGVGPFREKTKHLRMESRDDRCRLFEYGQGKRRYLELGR
Method in brief: (§1)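 Labelling with Biotin-Ahx-Ub-VS (0.5 µM final, 1 h) followed a 3 h triplicate treatment of HEK293T lysate (495 µg per sample, Tris/CHAPS/IGEPAL buffer with protease inhibitors) with fragment at 200 µM or vehicle. Labelled DUBs were NeutrAvidin-enriched, digested with LysC and trypsin, and run by diaPASEF LC-MS/MS. The values, average log2 fragment/vehicle ratios by unpaired t-test, come from global-median-normalised Spectronaut label-free quantities. Proteins with ≥2 unique peptides were used.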

USP46 = USP46 (UniProt P62068)
Chain of USP46 (P62068 whole entry): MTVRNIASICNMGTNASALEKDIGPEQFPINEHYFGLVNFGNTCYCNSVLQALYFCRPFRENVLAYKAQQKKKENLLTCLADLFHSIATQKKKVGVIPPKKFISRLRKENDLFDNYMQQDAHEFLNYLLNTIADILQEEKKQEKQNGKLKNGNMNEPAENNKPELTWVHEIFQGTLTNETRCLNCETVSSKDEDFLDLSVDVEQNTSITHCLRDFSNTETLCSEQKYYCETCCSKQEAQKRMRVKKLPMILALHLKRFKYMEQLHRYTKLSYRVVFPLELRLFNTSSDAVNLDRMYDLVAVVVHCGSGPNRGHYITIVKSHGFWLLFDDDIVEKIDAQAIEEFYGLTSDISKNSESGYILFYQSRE
Method in brief: as §1

USP47 = target: T2, USP47 (UniProt Q96K76)
T2 sequence (whole entry): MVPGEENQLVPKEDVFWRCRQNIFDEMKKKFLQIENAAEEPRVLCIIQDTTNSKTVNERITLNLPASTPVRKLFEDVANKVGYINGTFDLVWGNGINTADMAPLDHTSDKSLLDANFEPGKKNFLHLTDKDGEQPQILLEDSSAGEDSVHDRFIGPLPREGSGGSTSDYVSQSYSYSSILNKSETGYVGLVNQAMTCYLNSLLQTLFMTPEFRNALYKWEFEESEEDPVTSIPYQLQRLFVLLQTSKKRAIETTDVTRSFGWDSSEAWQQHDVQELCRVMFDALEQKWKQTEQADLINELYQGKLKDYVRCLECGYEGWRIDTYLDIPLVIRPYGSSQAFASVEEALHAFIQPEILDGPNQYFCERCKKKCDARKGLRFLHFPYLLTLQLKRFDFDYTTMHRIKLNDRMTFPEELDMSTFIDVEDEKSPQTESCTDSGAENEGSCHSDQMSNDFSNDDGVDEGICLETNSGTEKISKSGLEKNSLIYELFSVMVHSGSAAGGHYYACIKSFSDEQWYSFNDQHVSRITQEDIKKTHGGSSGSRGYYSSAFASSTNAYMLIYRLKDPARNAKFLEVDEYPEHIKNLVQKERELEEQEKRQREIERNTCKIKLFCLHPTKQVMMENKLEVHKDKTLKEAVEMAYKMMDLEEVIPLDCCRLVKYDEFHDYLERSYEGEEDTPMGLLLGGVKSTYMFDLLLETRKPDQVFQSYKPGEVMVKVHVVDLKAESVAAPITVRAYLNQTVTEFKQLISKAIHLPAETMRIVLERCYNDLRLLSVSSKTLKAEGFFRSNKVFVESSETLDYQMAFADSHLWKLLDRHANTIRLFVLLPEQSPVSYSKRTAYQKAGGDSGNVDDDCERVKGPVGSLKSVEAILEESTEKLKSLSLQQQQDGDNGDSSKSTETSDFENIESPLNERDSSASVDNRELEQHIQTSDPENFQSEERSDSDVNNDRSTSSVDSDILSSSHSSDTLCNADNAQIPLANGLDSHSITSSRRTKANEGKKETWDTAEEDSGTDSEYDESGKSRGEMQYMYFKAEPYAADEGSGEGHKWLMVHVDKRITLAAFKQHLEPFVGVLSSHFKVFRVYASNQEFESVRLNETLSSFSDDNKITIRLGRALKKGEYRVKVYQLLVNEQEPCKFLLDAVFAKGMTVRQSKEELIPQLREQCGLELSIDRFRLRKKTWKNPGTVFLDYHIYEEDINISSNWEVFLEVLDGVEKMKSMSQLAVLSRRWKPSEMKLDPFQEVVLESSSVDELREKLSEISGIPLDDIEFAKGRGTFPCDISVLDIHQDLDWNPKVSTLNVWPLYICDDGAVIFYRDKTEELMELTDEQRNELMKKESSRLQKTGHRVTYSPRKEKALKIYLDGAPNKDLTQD
Method in brief: as §1

USP48 = target: T3, USP48 (UniProt Q86UV5)
T3 sequence (whole entry): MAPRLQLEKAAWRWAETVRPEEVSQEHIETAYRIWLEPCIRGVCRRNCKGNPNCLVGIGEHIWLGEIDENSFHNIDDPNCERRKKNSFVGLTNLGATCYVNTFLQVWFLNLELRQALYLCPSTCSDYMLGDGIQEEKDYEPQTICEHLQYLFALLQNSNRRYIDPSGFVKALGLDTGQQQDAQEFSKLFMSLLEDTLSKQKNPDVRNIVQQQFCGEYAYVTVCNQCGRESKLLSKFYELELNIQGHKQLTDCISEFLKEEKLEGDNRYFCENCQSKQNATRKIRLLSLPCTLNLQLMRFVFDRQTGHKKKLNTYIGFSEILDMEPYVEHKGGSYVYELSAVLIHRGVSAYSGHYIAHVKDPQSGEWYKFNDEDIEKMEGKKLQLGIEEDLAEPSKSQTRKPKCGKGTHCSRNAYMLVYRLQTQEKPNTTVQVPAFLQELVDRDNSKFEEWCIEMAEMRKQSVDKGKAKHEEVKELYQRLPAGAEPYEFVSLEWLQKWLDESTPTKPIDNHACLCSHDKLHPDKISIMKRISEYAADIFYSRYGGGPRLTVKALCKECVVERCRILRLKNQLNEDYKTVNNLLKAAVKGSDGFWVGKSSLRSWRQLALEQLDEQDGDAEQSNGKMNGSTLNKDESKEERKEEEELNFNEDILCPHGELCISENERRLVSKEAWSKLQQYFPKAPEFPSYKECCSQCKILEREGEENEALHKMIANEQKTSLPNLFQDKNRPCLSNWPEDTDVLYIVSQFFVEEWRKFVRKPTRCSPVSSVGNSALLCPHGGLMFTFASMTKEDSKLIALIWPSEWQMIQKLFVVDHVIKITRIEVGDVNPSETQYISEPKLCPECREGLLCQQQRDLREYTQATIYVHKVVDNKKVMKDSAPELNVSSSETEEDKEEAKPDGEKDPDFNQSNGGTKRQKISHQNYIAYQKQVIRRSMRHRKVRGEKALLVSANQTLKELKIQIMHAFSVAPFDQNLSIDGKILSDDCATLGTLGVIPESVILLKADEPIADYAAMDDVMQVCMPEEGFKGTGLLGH
Method in brief: as §1

USP5 = target: T4, USP5 (UniProt P45974)
T4 sequence (whole entry): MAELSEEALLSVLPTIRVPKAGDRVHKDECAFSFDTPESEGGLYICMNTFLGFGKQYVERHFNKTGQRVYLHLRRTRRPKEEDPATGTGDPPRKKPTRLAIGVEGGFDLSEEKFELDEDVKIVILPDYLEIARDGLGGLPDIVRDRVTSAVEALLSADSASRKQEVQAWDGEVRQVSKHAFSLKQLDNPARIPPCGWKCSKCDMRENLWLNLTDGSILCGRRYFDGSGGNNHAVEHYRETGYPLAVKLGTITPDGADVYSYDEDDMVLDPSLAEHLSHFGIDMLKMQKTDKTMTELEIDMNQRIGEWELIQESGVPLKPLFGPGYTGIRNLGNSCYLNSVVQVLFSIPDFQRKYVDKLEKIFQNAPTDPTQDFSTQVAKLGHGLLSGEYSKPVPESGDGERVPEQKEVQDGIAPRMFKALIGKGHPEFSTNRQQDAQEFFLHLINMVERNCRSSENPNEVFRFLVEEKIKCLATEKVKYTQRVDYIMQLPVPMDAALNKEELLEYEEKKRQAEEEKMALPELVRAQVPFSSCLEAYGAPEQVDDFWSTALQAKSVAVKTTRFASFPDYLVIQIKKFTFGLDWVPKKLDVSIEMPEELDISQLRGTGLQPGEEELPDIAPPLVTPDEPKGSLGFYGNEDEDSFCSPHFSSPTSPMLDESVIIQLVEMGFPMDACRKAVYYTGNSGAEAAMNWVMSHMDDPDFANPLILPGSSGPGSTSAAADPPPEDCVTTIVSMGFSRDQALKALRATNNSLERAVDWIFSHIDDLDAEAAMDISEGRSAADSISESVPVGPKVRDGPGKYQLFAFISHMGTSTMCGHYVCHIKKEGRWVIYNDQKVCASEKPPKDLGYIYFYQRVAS
Method in brief: as §1

USP54 = USP54 (UniProt Q70EL1)
Chain of USP54 (Q70EL1 whole entry): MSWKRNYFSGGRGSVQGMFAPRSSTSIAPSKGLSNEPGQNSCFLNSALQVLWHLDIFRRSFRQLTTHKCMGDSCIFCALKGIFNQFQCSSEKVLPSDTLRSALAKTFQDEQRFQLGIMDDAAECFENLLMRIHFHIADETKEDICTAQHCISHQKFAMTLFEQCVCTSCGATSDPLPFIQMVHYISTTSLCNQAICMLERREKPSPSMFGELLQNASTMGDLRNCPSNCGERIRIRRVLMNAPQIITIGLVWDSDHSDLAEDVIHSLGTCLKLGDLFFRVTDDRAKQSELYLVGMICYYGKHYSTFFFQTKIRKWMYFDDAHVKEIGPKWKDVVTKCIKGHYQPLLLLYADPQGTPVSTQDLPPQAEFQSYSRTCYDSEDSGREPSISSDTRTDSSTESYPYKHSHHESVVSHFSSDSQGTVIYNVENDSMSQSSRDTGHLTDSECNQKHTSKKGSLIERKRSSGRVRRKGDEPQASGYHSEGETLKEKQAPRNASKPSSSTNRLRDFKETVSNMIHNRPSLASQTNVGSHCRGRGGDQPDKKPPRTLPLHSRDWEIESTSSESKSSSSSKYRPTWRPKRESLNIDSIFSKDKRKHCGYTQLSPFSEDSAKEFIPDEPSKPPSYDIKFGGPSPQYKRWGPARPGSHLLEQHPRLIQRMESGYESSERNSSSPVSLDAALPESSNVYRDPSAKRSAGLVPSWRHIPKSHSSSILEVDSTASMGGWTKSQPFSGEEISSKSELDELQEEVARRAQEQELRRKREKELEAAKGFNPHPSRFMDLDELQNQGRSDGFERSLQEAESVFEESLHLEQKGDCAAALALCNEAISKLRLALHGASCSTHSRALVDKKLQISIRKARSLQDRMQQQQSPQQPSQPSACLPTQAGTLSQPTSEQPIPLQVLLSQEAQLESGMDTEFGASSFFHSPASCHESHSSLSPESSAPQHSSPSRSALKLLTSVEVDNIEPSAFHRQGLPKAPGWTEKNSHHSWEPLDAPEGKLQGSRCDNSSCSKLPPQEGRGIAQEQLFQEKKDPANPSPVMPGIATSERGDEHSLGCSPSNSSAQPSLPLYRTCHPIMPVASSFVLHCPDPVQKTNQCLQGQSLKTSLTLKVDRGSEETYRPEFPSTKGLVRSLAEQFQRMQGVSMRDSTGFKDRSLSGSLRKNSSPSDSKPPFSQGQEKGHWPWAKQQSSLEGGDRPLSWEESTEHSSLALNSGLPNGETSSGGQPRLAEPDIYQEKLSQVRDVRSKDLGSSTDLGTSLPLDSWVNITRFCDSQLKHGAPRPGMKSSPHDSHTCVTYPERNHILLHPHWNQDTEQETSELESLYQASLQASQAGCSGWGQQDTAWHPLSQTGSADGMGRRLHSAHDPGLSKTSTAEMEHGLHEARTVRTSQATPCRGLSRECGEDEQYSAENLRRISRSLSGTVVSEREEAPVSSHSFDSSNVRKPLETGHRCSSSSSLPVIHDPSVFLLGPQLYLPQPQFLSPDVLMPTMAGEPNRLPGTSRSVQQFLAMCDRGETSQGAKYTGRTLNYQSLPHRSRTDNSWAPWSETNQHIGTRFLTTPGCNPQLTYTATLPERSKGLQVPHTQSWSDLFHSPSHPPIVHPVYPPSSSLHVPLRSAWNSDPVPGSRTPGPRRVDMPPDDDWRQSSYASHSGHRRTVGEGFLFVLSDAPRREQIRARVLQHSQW
Method in brief: as §1

USP7 = USP7 (UniProt Q93009)
Chain of USP7 (Q93009 whole entry, looked up): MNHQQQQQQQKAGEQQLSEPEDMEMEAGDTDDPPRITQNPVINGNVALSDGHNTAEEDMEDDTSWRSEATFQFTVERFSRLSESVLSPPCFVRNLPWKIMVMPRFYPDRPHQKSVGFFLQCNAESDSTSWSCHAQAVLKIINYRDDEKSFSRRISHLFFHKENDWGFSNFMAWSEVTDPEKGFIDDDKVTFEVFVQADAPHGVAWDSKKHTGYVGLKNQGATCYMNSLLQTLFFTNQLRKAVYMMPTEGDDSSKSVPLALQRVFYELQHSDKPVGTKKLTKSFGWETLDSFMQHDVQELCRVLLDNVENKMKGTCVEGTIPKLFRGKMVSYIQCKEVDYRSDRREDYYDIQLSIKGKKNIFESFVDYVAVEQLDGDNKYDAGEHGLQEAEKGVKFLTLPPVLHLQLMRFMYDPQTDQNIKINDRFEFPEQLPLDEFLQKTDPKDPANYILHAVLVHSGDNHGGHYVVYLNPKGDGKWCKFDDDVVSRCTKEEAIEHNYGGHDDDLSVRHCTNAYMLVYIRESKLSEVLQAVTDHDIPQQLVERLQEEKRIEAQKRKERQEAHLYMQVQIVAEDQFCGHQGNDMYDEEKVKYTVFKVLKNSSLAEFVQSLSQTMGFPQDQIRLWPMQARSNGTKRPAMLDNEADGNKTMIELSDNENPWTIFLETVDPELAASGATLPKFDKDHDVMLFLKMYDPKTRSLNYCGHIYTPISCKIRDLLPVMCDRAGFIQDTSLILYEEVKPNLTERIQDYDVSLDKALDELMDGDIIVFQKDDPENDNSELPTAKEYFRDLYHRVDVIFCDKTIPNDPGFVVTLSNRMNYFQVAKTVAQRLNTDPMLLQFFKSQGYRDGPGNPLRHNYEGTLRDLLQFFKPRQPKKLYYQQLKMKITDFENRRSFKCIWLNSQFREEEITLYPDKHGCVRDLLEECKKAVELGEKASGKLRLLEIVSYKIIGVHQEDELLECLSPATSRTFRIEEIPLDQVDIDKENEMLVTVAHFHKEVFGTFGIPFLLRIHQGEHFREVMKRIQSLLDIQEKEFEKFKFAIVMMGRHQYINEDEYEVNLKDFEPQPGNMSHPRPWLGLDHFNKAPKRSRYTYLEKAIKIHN
Method in brief: as §1

USP8 = target: T5, USP8 (UniProt P40818)
T5 sequence (whole entry): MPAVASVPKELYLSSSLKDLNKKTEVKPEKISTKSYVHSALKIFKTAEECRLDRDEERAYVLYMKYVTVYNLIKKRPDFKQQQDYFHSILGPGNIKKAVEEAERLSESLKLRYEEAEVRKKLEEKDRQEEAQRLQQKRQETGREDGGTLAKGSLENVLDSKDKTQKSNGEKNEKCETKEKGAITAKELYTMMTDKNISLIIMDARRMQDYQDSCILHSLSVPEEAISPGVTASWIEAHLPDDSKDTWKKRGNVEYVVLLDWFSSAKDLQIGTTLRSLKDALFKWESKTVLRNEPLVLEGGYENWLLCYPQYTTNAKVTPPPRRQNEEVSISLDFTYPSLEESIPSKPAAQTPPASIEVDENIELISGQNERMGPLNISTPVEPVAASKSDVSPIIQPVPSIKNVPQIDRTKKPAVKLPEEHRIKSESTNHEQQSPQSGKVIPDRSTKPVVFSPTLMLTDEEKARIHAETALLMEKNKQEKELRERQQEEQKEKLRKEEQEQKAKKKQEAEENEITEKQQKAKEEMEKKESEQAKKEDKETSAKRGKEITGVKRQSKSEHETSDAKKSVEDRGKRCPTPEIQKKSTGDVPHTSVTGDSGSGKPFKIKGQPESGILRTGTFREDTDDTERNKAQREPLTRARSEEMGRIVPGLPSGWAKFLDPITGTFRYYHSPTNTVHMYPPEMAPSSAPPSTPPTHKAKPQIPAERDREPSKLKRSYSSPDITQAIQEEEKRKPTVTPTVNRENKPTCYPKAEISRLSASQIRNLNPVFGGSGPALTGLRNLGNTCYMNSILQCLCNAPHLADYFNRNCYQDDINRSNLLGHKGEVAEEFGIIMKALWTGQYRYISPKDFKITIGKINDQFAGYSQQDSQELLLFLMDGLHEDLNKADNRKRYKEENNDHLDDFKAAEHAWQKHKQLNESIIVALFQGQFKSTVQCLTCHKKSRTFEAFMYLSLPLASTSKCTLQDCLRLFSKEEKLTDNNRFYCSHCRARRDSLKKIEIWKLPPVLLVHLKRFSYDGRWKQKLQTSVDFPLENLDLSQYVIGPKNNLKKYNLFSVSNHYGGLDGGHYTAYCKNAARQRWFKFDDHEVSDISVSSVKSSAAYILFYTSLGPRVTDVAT
Method in brief: as §1

USP9X = USP9X (UniProt Q93008)
Method in brief: as §1

UniProt O00487 = target: UniProt O00487
Chain of UniProt O00487 (O00487 whole entry): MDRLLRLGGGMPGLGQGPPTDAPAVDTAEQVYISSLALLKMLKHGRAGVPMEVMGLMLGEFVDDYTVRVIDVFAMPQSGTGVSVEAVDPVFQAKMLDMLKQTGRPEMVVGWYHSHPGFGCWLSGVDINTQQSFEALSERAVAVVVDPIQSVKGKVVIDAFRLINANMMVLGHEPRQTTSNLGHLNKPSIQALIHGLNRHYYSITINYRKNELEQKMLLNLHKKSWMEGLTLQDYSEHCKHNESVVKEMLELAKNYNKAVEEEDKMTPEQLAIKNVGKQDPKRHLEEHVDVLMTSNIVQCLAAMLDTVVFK
Method in brief: as §1

Measured: log2 ratio of Biotin-Ahx-Ub-VS probe labelling

CC(NC(=O)CCl)c1cc2n(n1)CCCC2.Cl (stereo not given)
inactive: USP42 0.487 | USP46 -0.0285 | USP47 0.43 | USP48 -0.017 | USP5 -0.437 | USP54 0.53 | USP7 -0.279 | USP8 0.0604 | USP9X -0.0806 | UniProt O00487 -0.00796

— the supplement of paper PMC11732987, “Enantioselective OTUD7B fragment discovery through chemoproteomics screening and high-throughput optimisation” (Communications Chemistry, 2025)
